Laboratory results: PubChem BioAssay AID1159580 (chemical genetic matrix, 2015)
In all, about 5,500 compounds went through this assay and about 2,000 (36%) were called active. Roughly 18% stayed inconclusive and do not appear here. Cut-off read from the data, not from the text of the source: active = normalized growth mostly below about 0.91 (no sharp cut-off); inconclusive = no clear call, values can overlap the other calls; inactive = mostly above about 0.92. This is one part of the list.

Experiment: chemical genetic growth profiling, strain panel (AID 1159580);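 note: tested at 20 µM; growth read once vehicle control cultures reached saturation at 30 °C; 1 = growth at the plate median or of vehicle wells; lower values mean less growth of the strain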
Settings: growth OD

Measured: normalized growth

Cc1cc(C(F)(F)F)c(C#N)c(=O)[nH]1
inactive: S. cerevisiae deletion strains, locus YAL013W, strain DEP1, hits give low values 1.02 | S. cerevisiae deletion strains, locus YBR229C, strain ROT2, hits give low values 1 | S. cerevisiae deletion strains, locus YCL061C, strain MRC1, hits give low values 1 | S. cerevisiae deletion strains, locus YDL101C, strain DUN1, hits give low values 0.995 | S. cerevisiae deletion strains, locus YDL134C, strain PPH21, hits give low values 1.01 | S. cerevisiae deletion strains, locus YDR150W, strain NUM1, hits give low values 0.982 | S. cerevisiae deletion strains, locus YEL061C, strain CIN8, hits give low values 1 | S. cerevisiae deletion strains, locus YGR078C, strain PAC10, hits give low values 1 | S. cerevisiae deletion strains, locus YHR030C, strain SLT2, hits give low values 1.01 | S. cerevisiae deletion strains, locus YHR087W, strain rtc3, hits give low values 1 | S. cerevisiae deletion strains, locus YJL187C, strain SWE1, hits give low values 1 | S. cerevisiae deletion strains, locus YJR043C, strain POL32, hits give low values 0.997 | S. cerevisiae deletion strains, locus YJR075W, strain HOC1, hits give low values 1.03 | S. cerevisiae deletion strains, locus YKL190W, strain CNB1, hits give low values 1.01 | S. cerevisiae deletion strains, locus YLR039C, strain RIC1, hits give low values 1.04 | S. cerevisiae deletion strains, locus YLR058C, strain SHM2 (second series), hits give low values 1 | S. cerevisiae deletion strains, locus YLR085C, strain ARP6, hits give low values 1.03 | S. cerevisiae deletion strains, locus YLR262C, strain YPT6, hits give low values 1.03 | S. cerevisiae deletion strains, locus YML094W, strain GIM5, hits give low values 0.997 | S. cerevisiae deletion strains, locus YMR219W, strain ESC1, hits give low values 1.01 | S. cerevisiae deletion strains, locus YMR263W, strain SAP30, hits give low values 0.963 | S. cerevisiae deletion strains, locus YNL128W, strain TEP1, hits give low values 1.02 | S. cerevisiae deletion strains, locus YNL153C, strain GIM3, hits give low values 1 | S. cerevisiae deletion strains, locus YNL298W, strain CLA4 (second series), hits give low values 1.02 | S. cerevisiae deletion strains, locus YNL322C, strain KRE1, hits give low values 1 | S. cerevisiae deletion strains, locus YNR030W, strain Alg12, hits give low values 1.02 | S. cerevisiae deletion strains, locus YOL006C, strain TOP1, hits give low values 1.06 | S. cerevisiae deletion strains, locus YPL055C, strain LGE1, hits give low values 1.02 | S. cerevisiae deletion strains, locus YPL241C, strain CIN2, hits give low values 0.941 | S. cerevisiae deletion strains, locus YPR135W, strain CTF4, hits give low values 1.06 | S. cerevisiae strains, strain wild type, hits give low values 1.02
